Screens as filed in PubChem.
Only some compounds are listed: those with a hit (about 7.9% of all), similar ones and a draw of the others.
Marburg entry inh – Marburg virus entry inhibition; AID 540276; Potency, µM (series often up to 37.8 µM), without a hit: top-dose activity change, negative = inhibition, actives largely listed as inhibitors; Marburg virus pseudotyped entry inhibition, cell reporter; hit rate 1.8% among 300,000; calls by dose curve; tested in HEK293 cells; also: potency is read from the fitted curve at half-maximal effect
HCV inhibitor – blocks hepatitis C virus | Huh7.5.1 HCVcc-Cre infection, luciferase reporter, 44 h | Potency, µM (series often up to 41.8 µM), without a hit: at the top dose activity change, negative = inhibition, hits mostly inhibitors | hit rate 3.4% among 340,000 | AID 651820; active = well fitted inhibition curve with a large enough effect; inconclusive = small, poorly fitted or top-dose-only effect, or another doubt; inactive = no such curve, though single readings can be large or run the other way; also: potency is read from the fitted curve at half-maximal effect
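Infectious HCV cell culture screen: compound-treated cells (1,000/well, pre-plated 4 h) are infected with HCVcc-Cre at roughly 0.5 moi and grown 44 h. Infection is quantified by luciferase signal after 15 min substrate incubation at room temperature.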
HCMV antiviral – inhibitors of human cytomegalovirus. HFF cells, HCMV-luciferase reporter, 72 h; stronger effect = lower value. activity change, negative = inhibition, % at 57.5 µM. hit rate 4.5% among 410,000. AID 1259415; in the data active = activity change below about -60%; inconclusive = no clear call, values can overlap the other calls; inactive = above about -39%
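Luciferase read-out from HCMV-luciferase-infected HFFs (MOI 1 PFU/cell) 72 h post infection at 37C; compounds added after 16 h cell attachment; activity normalized between buffer-only basal and Salinomycin (10uM) inhibitor controls.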
LASV entry inh – Lassa virus entry inhibition. Lassa virus pseudotype entry inhibition, cell reporter. Potency, µM (series often up to 37.9 µM), without a hit: top-dose activity change, negative = inhibition, actives largely listed as inhibitors. hit rate 1.2% among 300,000; calls by dose curve; tested in HEK293 cells; also: potency is read from the fitted curve at half-maximal effect; nearly all actives have a fitted effect of over 50% in size
FMDV antiviral – antivirals against foot and mouth disease virus; Potency, µM (highest dose often 57.9 µM), inactives show at the top dose activity change, negative = inhibition, hits mostly inhibitors; hit rate 1.2% among 410,000; FMDV antiviral cell-based qHTS; AID 1159524; calls by dose curve; tested in HEK293T cells; also: read-out not given here; potency is read from the fitted curve at half-maximal effect; nearly all actives have a fitted effect of over 45% in size
Starred values were filed as active, the others as inactive; [ ] = dose if it differs, or a comment. % is scaled to controls: 0 for no effect and ±100 for the full control effect.

Results for COC(=O)c1ccc(Oc2cc(C)nc(-n3nc(C)cc3C)n2)cc1 ?
Marburg entry inh: inconclusive; HCV inhibitor: inconclusive; HCMV antiviral: -76*; LASV entry inh: -29%; FMDV antiviral: -26%

How did O=C(O)[C@@H]1C[C@H](CP(=O)(O)O)CCN1 do in these assays?
FMDV antiviral: -22%

How did CCCS(=O)(=O)N1CCCC(C(=O)NCCCOC)C1 (stereo not drawn) do in these assays?
HCMV antiviral: 22; LASV entry inh: -9%[46.1 µM]; FMDV antiviral: 0%

How did CCOC(=O)[C@]12Cc3cc(C)ccc3[C@H]1N(Cc1ccccc1)C(=O)c1cc(F)c(F)cc12 do in these assays?
HCMV antiviral: -109*; FMDV antiviral: 11µM*

What do the screens show for `COc1cc(OC)cc(-c2nc3ccccc3c(=O)n2OC(=O)c2ccc(C)c(C)c2)c1`?
Marburg entry inh: 11µM*; HCV inhibitor: -4%; HCMV antiviral: 22; LASV entry inh: inconclusive; FMDV antiviral: inconclusive

Results for Cn1c2ccccc2c2cnn(CC(=O)NCCCN3CCN(c4ccccc4F)CC3)c(=O)c21 ?
Marburg entry inh: -29%[46.1 µM]; HCV inhibitor: 10µM*; HCMV antiviral: -15; LASV entry inh: 0%[46.1 µM]; FMDV antiviral: -8%

What do the screens show for `COc1cccc(C(=O)Nc2ccccc2OCc2cc(=O)n3ccccc3n2)c1`?
HCMV antiviral: 7; LASV entry inh: -8%[46.1 µM]; FMDV antiviral: -3%

Results for CCc1ccc(C(C)NC(=O)/C=C/c2ccc(Br)cc2)cc1 (stereo not drawn) ?
Marburg entry inh: -7%; HCV inhibitor: -4%; HCMV antiviral: -18; LASV entry inh: -25%[14.3 µM]; FMDV antiviral: -13%

Results for CC1CCC(C(C)C)C(OCC(O)CN2CCCC(C)C2)C1 (stereo not drawn) ?
Marburg entry inh: inconclusive; HCV inhibitor: inconclusive; HCMV antiviral: inconclusive; LASV entry inh: 5.6µM*; FMDV antiviral: inconclusive

Results for Cc1ccccc1C(=O)Nc1ccnn1C1CCN(Cc2cccnc2)CC1 ?
Marburg entry inh: 2%; HCV inhibitor: 18%; HCMV antiviral: -28; LASV entry inh: 10%; FMDV antiviral: -8%

Results for COc1cccc(C(=O)NNC(=O)C(=O)N2CCCCC2)c1 ?
Marburg entry inh: 18%[46.1 µM]; HCV inhibitor: 11%; HCMV antiviral: -67*; LASV entry inh: -11%; FMDV antiviral: 11%

How did CCOc1ccc(NC(=O)Cn2cc(C(=O)c3ccc(CC)cc3)c(=O)c3cc(OC)c(OC)cc32)cc1 do in these assays?
Marburg entry inh: -2%[46.1 µM]; HCMV antiviral: 2; LASV entry inh: 15%[46.1 µM]; FMDV antiviral: -23%

What do the screens show for `O=C(C1CCN(c2nc3ccc(Br)cc3s2)CC1)N1CCC2(CC1)OCCO2`?
Marburg entry inh: inconclusive; HCV inhibitor: 3.2µM*; HCMV antiviral: -33; LASV entry inh: -13%; FMDV antiviral: -28%

What do the screens show for `CCN(CCCNC(=O)c1cc2cc3ccc(OC)cc3nc2s1)c1ccccc1`?
Marburg entry inh: inconclusive; HCMV antiviral: -77*; LASV entry inh: inconclusive; FMDV antiviral: 12%

What do the screens show for `COc1ccc(C(=O)c2cnc3ccc(C)cc3c2S(=O)(=O)c2ccccc2)cc1`?
Marburg entry inh: inconclusive; HCMV antiviral: -98*; FMDV antiviral: 13%

What do the screens show for `Cc1nc2scc(-c3ccc(Cl)cc3)c2c(=O)n1N`?
Marburg entry inh: -19%[46.1 µM]; HCV inhibitor: 0%; HCMV antiviral: inconclusive; LASV entry inh: 8%; FMDV antiviral: -18%

How did COc1ccc(/C=C2\SC(=S)N(CCCC(=O)N3CCCCC3CCO)C2=O)cc1 (stereo not drawn) do in these assays?
HCV inhibitor: -15%; HCMV antiviral: -100*; FMDV antiviral: -16%

How did CCOC(=O)c1sc(-c2ccccc2)cc1NC(=O)Nc1ccccc1 do in these assays?
Marburg entry inh: inconclusive; HCV inhibitor: 10µM*; HCMV antiviral: -36; LASV entry inh: 4%; FMDV antiviral: -29%

Results for COc1ccccc1C(=O)O/N=C(\N)c1ccccn1 ?
Marburg entry inh: 3.5µM*; HCV inhibitor: 9%; HCMV antiviral: 19; LASV entry inh: inconclusive; FMDV antiviral: -17%

How did CSc1ccc(Cn2c(C)c(C(=O)NCc3ccc4c(c3)OCCO4)sc2=O)cc1 do in these assays?
HCMV antiviral: -74*; FMDV antiviral: inconclusive

Results for CC(=O)C(=Nc1ccc(Cl)cc1Cl)NNc1cccc(Cl)c1 ?
Marburg entry inh: inconclusive; HCV inhibitor: 10µM*; HCMV antiviral: -16; LASV entry inh: 10µM*; FMDV antiviral: 24%

How did COC(=O)C1=Nc2ccccc2/C1=C\c1c(O)n(-c2ccc(OC)cc2)c(=O)[nH]c1=O do in these assays?
Marburg entry inh: -18%; HCV inhibitor: -19%; HCMV antiviral: 14; LASV entry inh: -1%; FMDV antiviral: -19%

How did COc1ccccc1N1C(=O)c2ccccc2NC1c1ccncc1 (stereo not drawn) do in these assays?
Marburg entry inh: -2%[46.1 µM]; HCV inhibitor: 0%; HCMV antiviral: 3; LASV entry inh: -5%; FMDV antiviral: -10%

What do the screens show for `COc1cccc(-c2ccc(NC(=O)C3CCCN(Cc4cc(C)[nH]n4)C3)cc2)c1` (stereo not drawn)?
Marburg entry inh: inconclusive; HCV inhibitor: inconclusive; HCMV antiviral: inconclusive; LASV entry inh: -11%; FMDV antiviral: -6%

Results for COc1ccc(NC(C)=O)cc1NC(=O)c1cccc(S(=O)(=O)N2CCN(Cc3ccccc3)CC2)c1 ?
Marburg entry inh: -4%; HCV inhibitor: -24%; HCMV antiviral: -15; LASV entry inh: -9%; FMDV antiviral: -17%

How did CC/C(C)=N\Nc1nc(-c2cc3cc(OC)ccc3oc2=O)cs1 do in these assays?
Marburg entry inh: inconclusive; HCV inhibitor: 8.9µM*; HCMV antiviral: 30; LASV entry inh: -25%[46.1 µM]; FMDV antiviral: -9%

Results for CCn1cc(C(=O)NCCCN(CC(C)C)CC(C)C)c(=O)c2cc(S(=O)(=O)N3CCc4ccccc4C3)ccc21 ?
Marburg entry inh: 22%[46.1 µM]; HCMV antiviral: -2; LASV entry inh: -5%[46.1 µM]; FMDV antiviral: -14%

Results for Cc1ccc2onc(CC(=O)N3CCN(c4cccc(C)c4C)CC3)c2c1 ?
HCMV antiviral: -3; LASV entry inh: 15%[46.1 µM]; FMDV antiviral: -23%

What do the screens show for `C/C(O)=C1\C(=O)[C@@H]2[C@H]3c4c[nH]c5cccc(c45)C[C@H]3C(C)(C)N2C1=O`?
FMDV antiviral: 3%[97.4 µM]

How did Cc1cc(C)cc(NC(=O)CSc2oc(-c3ccco3)nc2S(=O)(=O)c2ccc(Cl)cc2)c1 do in these assays?
Marburg entry inh: inconclusive; HCMV antiviral: -62*; LASV entry inh: 0%[46.1 µM]; FMDV antiviral: -1%

How did Cc1ccc(NC(=O)NC(=O)CN2CCN(c3ccc(O)cc3)CC2)c(C)c1 do in these assays?
Marburg entry inh: -1%[46.1 µM]; HCV inhibitor: inconclusive; HCMV antiviral: -81*; LASV entry inh: -26%[46.1 µM]; FMDV antiviral: -5%
